# From PubChem BioAssay AID1159580 (chemical genetic matrix, 2015)
# Hit rate of the full screen: of about 5,500 compounds, about 2,000 (36%) were called active. Another 18% or so got no clear call; they are omitted. Some of the results follow. Values without a mark were called inactive. Rule as the data show it: active = normalized growth mostly below about 0.91 (no sharp cut-off); inconclusive = no clear call, values can overlap the other calls; inactive = mostly above about 0.92.
# Assay: chemical genetic growth profiling, strain panel (AID 1159580);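 also: tested at 20 µM; growth read once vehicle control cultures reached saturation at 30 °C; 1 = growth at the plate median or of vehicle wells; lower values mean less growth of the strain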
# Conditions: growth OD
smiles,measurement,setting,value
NC(=NCCCCCCN=C(N)N=C(N)Nc1ccc(Cl)cc1)N=C(N)Nc1ccc(Cl)cc1,normalized growth,"S. cerevisiae deletion strains, locus YJR075W, strain HOC1, active compounds read low",0.0644 (active)
same,normalized growth,"S. cerevisiae deletion strains, locus YKL009W, strain mrt4, active compounds read low",0.478 (active)
same,normalized growth,"S. cerevisiae deletion strains, locus YKL068W, active compounds read low",0.977
same,normalized growth,"S. cerevisiae deletion strains, locus YKL085W, strain MDH1 (second series), active compounds read low",0.906 (active)
same,normalized growth,"S. cerevisiae deletion strains, locus YKL085W, strain MDH1, active compounds read low",0.906 (active)
same,normalized growth,"S. cerevisiae deletion strains, locus YKL160W, strain elf1, active compounds read low",0.0627 (active)
same,normalized growth,"S. cerevisiae deletion strains, locus YKL190W, strain CNB1, active compounds read low",0.0461 (active)
same,normalized growth,"S. cerevisiae deletion strains, locus YKR001C, strain vps1, active compounds read low",0.0656 (active)
same,normalized growth,"S. cerevisiae deletion strains, locus YKR026C, strain gcn3, active compounds read low",0.0624 (active)
same,normalized growth,"S. cerevisiae deletion strains, locus YKR091W, strain srl3, active compounds read low",0.0577 (active)
same,normalized growth,"S. cerevisiae deletion strains, locus YLL001W, strain dnm1, active compounds read low",0.0629 (active)
same,normalized growth,"S. cerevisiae deletion strains, locus YLL026W, active compounds read low",0.0551 (active)
same,normalized growth,"S. cerevisiae deletion strains, locus YLL041C, strain sdh2, active compounds read low",0.0558 (active)
same,normalized growth,"S. cerevisiae deletion strains, locus YLR027C, strain aat2, active compounds read low",0.0552 (active)
same,normalized growth,"S. cerevisiae deletion strains, locus YLR039C, strain RIC1, active compounds read low",0.0768 (active)
same,normalized growth,"S. cerevisiae deletion strains, locus YLR058C, strain SHM2, active compounds read low",0.0478 (active)
same,normalized growth,"S. cerevisiae deletion strains, locus YLR102C, strain apc9, active compounds read low",0.0634 (active)
same,normalized growth,"S. cerevisiae deletion strains, locus YLR113W, strain HOG1, active compounds read low",0.126 (active)
same,normalized growth,"S. cerevisiae deletion strains, locus YLR221C, strain rsa3, active compounds read low",0.058 (active)
same,normalized growth,"S. cerevisiae deletion strains, locus YLR258W, strain gsy2, active compounds read low",0.0585 (active)
same,normalized growth,"S. cerevisiae deletion strains, locus YLR262C, strain YPT6 (second series), active compounds read low",0.0721 (active)
same,normalized growth,"S. cerevisiae deletion strains, locus YLR262C, strain YPT6, active compounds read low",0.0923 (active)
same,normalized growth,"S. cerevisiae deletion strains, locus YLR268W, strain sec22, active compounds read low",0.0678 (active)
same,normalized growth,"S. cerevisiae deletion strains, locus YLR320W, strain mms22, active compounds read low",0.0755 (active)
same,normalized growth,"S. cerevisiae deletion strains, locus YLR330W, strain CHS5, active compounds read low",0.0516 (active)
same,normalized growth,"S. cerevisiae deletion strains, locus YLR342W, strain FKS1 (second series), active compounds read low",0.0692 (active)
same,normalized growth,"S. cerevisiae deletion strains, locus YLR342W, strain FKS1, active compounds read low",0.063 (active)
same,normalized growth,"S. cerevisiae deletion strains, locus YLR357W, strain rsc2, active compounds read low",0.116 (active)
same,normalized growth,"S. cerevisiae deletion strains, locus YLR370C, strain arc18, active compounds read low",0.0607 (active)
same,normalized growth,"S. cerevisiae deletion strains, locus YLR371W, strain rom2, active compounds read low",0.0627 (active)
same,normalized growth,"S. cerevisiae deletion strains, locus YLR384C, strain iki3, active compounds read low",0.057 (active)
same,normalized growth,"S. cerevisiae deletion strains, locus YLR418C, strain cdc73, active compounds read low",0.0991 (active)
same,normalized growth,"S. cerevisiae deletion strains, locus YML016C, strain PPZ1, active compounds read low",0.0482 (active)
same,normalized growth,"S. cerevisiae deletion strains, locus YML032C, strain rad52, active compounds read low",0.0699 (active)
same,normalized growth,"S. cerevisiae deletion strains, locus YML120C, strain ndi1, active compounds read low",0.0569 (active)
same,normalized growth,"S. cerevisiae deletion strains, locus YML124C, strain tub3, active compounds read low",0.0596 (active)
same,normalized growth,"S. cerevisiae deletion strains, locus YMR058W, strain fet3, active compounds read low",0.0607 (active)
same,normalized growth,"S. cerevisiae deletion strains, locus YMR078C, strain ctf18, active compounds read low",0.071 (active)
same,normalized growth,"S. cerevisiae deletion strains, locus YMR125W, strain sto1, active compounds read low",0.0789 (active)
same,normalized growth,"S. cerevisiae deletion strains, locus YMR129W, active compounds read low",0.0564 (active)
same,normalized growth,"S. cerevisiae deletion strains, locus YMR205C, strain PFK2, active compounds read low",0.0855 (active)
same,normalized growth,"S. cerevisiae deletion strains, locus YMR223W, strain ubp8, active compounds read low",0.0651 (active)
same,normalized growth,"S. cerevisiae deletion strains, locus YMR231W, strain pep5, active compounds read low",0.064 (active)
same,normalized growth,"S. cerevisiae deletion strains, locus YMR263W, strain SAP30, active compounds read low",0.0566 (active)
same,normalized growth,"S. cerevisiae deletion strains, locus YMR307W, strain GAS1, active compounds read low",0.0969 (active)
same,normalized growth,"S. cerevisiae deletion strains, locus YNL067W, strain RPL9B, active compounds read low",0.0509 (active)
same,normalized growth,"S. cerevisiae deletion strains, locus YNL071W, strain lat1, active compounds read low",0.0604 (active)
same,normalized growth,"S. cerevisiae deletion strains, locus YNL128W, strain TEP1, active compounds read low",0.0651 (active)
same,normalized growth,"S. cerevisiae deletion strains, locus YNL153C, strain GIM3, active compounds read low",0.0505 (active)
same,normalized growth,"S. cerevisiae deletion strains, locus YNL183C, strain NPR1, active compounds read low",0.139 (active)
same,normalized growth,"S. cerevisiae deletion strains, locus YNL209W, strain ssb2, active compounds read low",0.057 (active)
same,normalized growth,"S. cerevisiae deletion strains, locus YNL233W, strain BNI4, active compounds read low",0.0552 (active)
same,normalized growth,"S. cerevisiae deletion strains, locus YNL248C, strain rpa49, active compounds read low",0.075 (active)
same,normalized growth,"S. cerevisiae deletion strains, locus YNL250W, strain rad50, active compounds read low",0.909
same,normalized growth,"S. cerevisiae deletion strains, locus YNL271C, strain bni1, active compounds read low",0.607 (active)
same,normalized growth,"S. cerevisiae deletion strains, locus YNL298W, strain CLA4, active compounds read low",0.0653 (active)
same,normalized growth,"S. cerevisiae deletion strains, locus YNL307C, strain MCK1, active compounds read low",0.0676 (active)
same,normalized growth,"S. cerevisiae deletion strains, locus YNL322C, strain KRE1 (second series), active compounds read low",0.0655 (active)
same,normalized growth,"S. cerevisiae deletion strains, locus YNL322C, strain KRE1, active compounds read low",0.0467 (active)
same,normalized growth,"S. cerevisiae deletion strains, locus YNR049C, strain mso1, active compounds read low",0.0617 (active)
same,normalized growth,"S. cerevisiae deletion strains, locus YNR052C, strain pop2, active compounds read low",0.0607 (active)
same,normalized growth,"S. cerevisiae deletion strains, locus YOL006C, strain TOP1, active compounds read low",0.107 (active)
same,normalized growth,"S. cerevisiae deletion strains, locus YOL012C, strain htz1",0.183 (active)
same,normalized growth,"S. cerevisiae deletion strains, locus YOL147C, strain pex11, active compounds read low",0.0595 (active)
same,normalized growth,"S. cerevisiae deletion strains, locus YOR001W, strain rrp6, active compounds read low",0.0681 (active)
same,normalized growth,"S. cerevisiae deletion strains, locus YOR061W, strain CKA2, active compounds read low",0.0471 (active)
same,normalized growth,"S. cerevisiae deletion strains, locus YOR069W, strain VPS5, active compounds read low",0.0468 (active)
same,normalized growth,"S. cerevisiae deletion strains, locus YOR070C, strain gyp1, active compounds read low",0.0572 (active)
same,normalized growth,"S. cerevisiae deletion strains, locus YOR080W, strain dia2, active compounds read low",0.0623 (active)
same,normalized growth,"S. cerevisiae deletion strains, locus YOR083W, strain WHI5, active compounds read low",0.0615 (active)
same,normalized growth,"S. cerevisiae deletion strains, locus YOR106W, strain vam3, active compounds read low",0.0675 (active)
same,normalized growth,"S. cerevisiae deletion strains, locus YOR136W, strain idh2, active compounds read low",0.0708 (active)
same,normalized growth,"S. cerevisiae deletion strains, locus YOR144C, strain elg1, active compounds read low",0.0593 (active)
same,normalized growth,"S. cerevisiae deletion strains, locus YOR184W, strain ser1, active compounds read low",0.0744 (active)
same,normalized growth,"S. cerevisiae deletion strains, locus YOR231W, strain MKK1, active compounds read low",0.0973 (active)
same,normalized growth,"S. cerevisiae deletion strains, locus YOR265W, strain rbl2, active compounds read low",0.0543 (active)
same,normalized growth,"S. cerevisiae deletion strains, locus YOR270C, strain vph1, active compounds read low",0.107 (active)
same,normalized growth,"S. cerevisiae deletion strains, locus YOR290C, strain snf2, active compounds read low",0.0655 (active)
same,normalized growth,"S. cerevisiae deletion strains, locus YOR316C, strain cot1, active compounds read low",0.0609 (active)
same,normalized growth,"S. cerevisiae deletion strains, locus YPL051W, strain arl3, active compounds read low",0.0612 (active)
same,normalized growth,"S. cerevisiae deletion strains, locus YPL055C, strain LGE1, active compounds read low",0.0688 (active)
same,normalized growth,"S. cerevisiae deletion strains, locus YPL078C, strain atp4, active compounds read low",0.0665 (active)
same,normalized growth,"S. cerevisiae deletion strains, locus YPL106C, strain sse1, active compounds read low",0.0968 (active)
same,normalized growth,"S. cerevisiae deletion strains, locus YPL240C, strain hsp82, active compounds read low",0.0556 (active)
same,normalized growth,"S. cerevisiae deletion strains, locus YPL241C, strain CIN2, active compounds read low",0.0486 (active)
same,normalized growth,"S. cerevisiae deletion strains, locus YPL256C, strain CLN2, active compounds read low",0.124 (active)
same,normalized growth,"S. cerevisiae deletion strains, locus YPR119W, strain clb2, active compounds read low",0.0667 (active)
same,normalized growth,"S. cerevisiae deletion strains, locus YPR141C, strain kar3, active compounds read low",1.01
same,normalized growth,"S. cerevisiae deletion strains, locus YPR163C, strain tif3, active compounds read low",0.0696 (active)
same,normalized growth,"S. cerevisiae deletion strains, locus YPR167C, strain met16, active compounds read low",0.0625 (active)
same,normalized growth,"S. cerevisiae deletion strains, strain wtn01, active compounds read low",0.0592 (active)
same,normalized growth,"S. cerevisiae strains, strain wild type, active compounds read low",0.0489 (active)
